Source: PubChem BioAssay AID485317 (Broad Institute, 2010)
Screen size: about 290,000 compounds; about 11,000 (3.8%) were called active.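 The calls were made as follows: active = mean replicate inhibition above about 79%, with every replicate also reaching it (limit read from the data); inconclusive = only one of the two criteria met; inactive = mean below limit and not every replicate reaching it.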 Shown is part of a subset that was picked to be rich in actives.

Biological target: FAD-linked sulfhydryl oxidase ALR (Homo sapiens) (UniProt P55789)
Sequence (P55789 whole entry, looked up): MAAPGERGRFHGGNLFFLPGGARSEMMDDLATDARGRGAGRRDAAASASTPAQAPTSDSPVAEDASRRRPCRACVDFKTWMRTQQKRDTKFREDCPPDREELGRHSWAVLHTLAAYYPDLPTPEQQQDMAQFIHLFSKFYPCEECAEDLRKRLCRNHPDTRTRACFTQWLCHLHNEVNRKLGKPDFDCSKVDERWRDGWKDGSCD
Assay: ALR-catalysed DTT oxidation blockers – biochemical, H2O2 detection, HRP-luminol luminescence, single point, primary screen (AID 485317)
Settings: purified ALR, active compounds read high, concentration not given here

SMILES | inhibition
CN1CCc2cc3c(cc2[C@H]1[C@@H]1OC(=O)c2c1ccc1c2OCO1)OCO3 | -8.76% (inactive)
COc1ccc(N2C(=O)/C(=C/c3ccco3)C(=O)NC2=S)cc1 | 97.9% (active)
Cc1ccc(-c2cc(C(=O)N3CCC4(CC3)OCCO4)no2)cc1 | 7.33% (inactive)
Cc1cc(/C=C2/C(=O)NC(=O)N(Cc3ccco3)C2=O)c(C)n1-c1ccc(C(=O)O)cc1 | 97.6% (active)
COC(=O)C1=C(c2ccc(F)cc2F)C[C@@H]2CC[C@H]1N2C(=O)NC1CC1 | -1.47% (inactive)
COC(=O)C1=C(c2ccc(C(C)=O)cc2)C[C@@H]2CC[C@H]1N2C(=O)NCCNC(C)=O | 4.07% (inactive)
Cc1cc(C=C2C(=O)NC(=O)NC2=O)c(C)n1-c1ccncc1 | 20.8% (inactive)
COc1ccc(CN2C(=O)NC(=O)/C(=C\c3ccc(OC)c(OC)c3OC)C2=O)cc1 | 20% (inactive)
O=[N+]([O-])c1cnc2ccc3ccccc3c2c1 | -42.1% (inactive)
COc1cccc(N2C(=O)NC(=O)/C(=C\c3cn(C)c4ccccc34)C2=O)c1 | -2.44% (inactive)
C[C@]12CCC3C(CC[C@H]4C[C@@H](O)CC[C@]34C)C1C[C@@H](O)[C@H]2O (stereo not given in full) | 2.15% (inactive)
C/C(CCc1c[nH]c2ccccc12)=N\O | 98.1% (active)
Cc1ccnc(-n2c(C)cc(/C=C3\C(=O)NC(=S)N(C)C3=O)c2C)c1 | 97.1% (active)
Oc1cc2c(cc1CN1CCN(c3ccccc3)CC1)OCO2 | 60.4% (inactive)
CNCC(O)c1cc(F)c(OCc2ccccc2)c(OCc2ccccc2)c1F (stereo not given) | -16.5% (inactive)
C/C(=N/O)c1ccc2ccc3ccccc3c2c1 | 99.1% (active)
COC(=O)C1=C(c2ccc(F)cc2OCc2ccccc2)C[C@@H]2CC[C@H]1N2C(=O)NCc1ccc(OC)c(OC)c1 | -0.52% (inactive)
Cc1cccc2c(CCN)c[nH]c12 | -8.02% (inactive)
Cc1ccc(-n2c(C)cc(/C=C3\C(=O)NC(=O)N(C)C3=O)c2C)cc1C | -26% (inactive)
COc1ccc(NC(=O)N2CCC3(CC2)OCCO3)c(OC)c1 | -26.4% (inactive)

SMILES | inhibition
COc1ccc(-c2nc(CS(=O)CC(=O)N3CCC4(CC3)OCCO4)c(C)o2)cc1 (stereo not given) | 98.9% (active)
CC(Cc1ccccc1)NCCC(c1ccccc1)c1ccccc1 (stereo not given) | -11.9% (inactive)
O=C1NC(=O)N(Cc2ccco2)C(=O)/C1=C\c1ccc(-c2ccc(F)cc2)o1 | 13.9% (inactive)
CC(=O)NC(=O)NC(C)Cc1ccccc1 (stereo not given) | 99.2% (active)
C[C@]12CC[C@H](O)CC1=C([N+](=O)[O-])CC1C2CC[C@@]2(C)C1CC[C@@H]2O (stereo not given in full) | 1.78% (inactive)
Cc1ccccc1NC(=O)COC(=O)c1cc(C)n(C2CC2)c1C | 5.99% (inactive)
COC(=O)C1=C(c2ccccc2)C[C@@H]2CC[C@H]1N2C(=O)N1CCCCC1 | -3.97% (inactive)
CCN1CCN(c2nc3c(c(=O)[nH]2)CCC3)CC1 | 2.56% (inactive)
O=C(Cc1ccccc1[N+](=O)[O-])N1CCN(Cc2ccc3c(c2)OCO3)CC1 | -25.4% (inactive)
c1ccc(CCN2CCC3(CC2)OCCO3)cc1 | 0.745% (inactive)
c1cncc(CNCCc2c[nH]c3ccccc23)c1 | 10% (inactive)
COC(=O)C1=C(c2cccc(OCc3ccccc3)c2)C[C@@H]2CC[C@H]1N2C(=O)NNCc1ccccc1 | -3.1% (inactive)
COC(=O)C1=C(c2ccccc2OCc2ccccc2)C[C@@H]2CC[C@H]1N2C(=O)NCc1ccc(OC)cc1 | -2.59% (inactive)
COC(=O)C1=C(c2ccc(Cl)c(C(F)(F)F)c2)C[C@@H]2CC[C@H]1N2C(=O)NC1CC1 | -18.1% (inactive)
COC(=O)C1=C(c2ccc(Cl)c(C(F)(F)F)c2)C[C@@H]2CC[C@H]1N2C(=O)NC(C)C | 0.07% (inactive)
COC(=O)C1=C(c2cc3ccccc3s2)C[C@@H]2CC[C@H]1N2C(=O)NCc1cccc2ccccc12 | -1.91% (inactive)
Cc1c(C(=O)O)cccc1-n1c(C)cc(/C=C2\C(=O)NC(=O)N(c3ccc4c(c3)OCO4)C2=O)c1C | 12.1% (inactive)
C=CC12CN(C)[C@@H]3C4CO[C@H](C[C@H]41)[C@]1(C(=O)Nc4ccccc41)[C@@H]32 (stereo not given in full) | -7.63% (inactive)
COC(=O)C1=C(c2ccc(-c3ccccc3)c(F)c2)C[C@@H]2CC[C@H]1N2C(=O)NCc1ccc(F)cc1 | -0.106% (inactive)
COC(=O)C1=C(c2ccc3ccccc3c2)C[C@@H]2CC[C@H]1N2C(=O)NCCO | -28.8% (inactive)

SMILES | inhibition
O=c1[nH]c(O)c(C=Nc2cc(F)cc(F)c2)c(=O)[nH]1 | -1.04% (inactive)
COC(=O)C1=C(c2ccc(F)cc2OCc2ccccc2)C[C@@H]2CC[C@H]1N2C(=O)NCc1ccc2[nH]ccc2c1 | 5.75% (inactive)
O=C(O)CCn1cc(C=C2C(=O)NC(=S)NC2=O)c(-c2cccc(Br)c2)n1 | 99.4% (active)
COC(=O)C1=C(c2cc3ccccc3s2)C[C@@H]2CC[C@H]1N2C(=O)NC(C)C | 16.9% (inactive)
CN1CCN(/N=C/c2c[nH]c3ccccc23)CC1 | 79.3% (active)
CN(C)c1nc(N(C)C)nc(N(C#N)CCCl)n1 | 96.2% (active)
COC(=O)C1=C(c2ccc(F)cc2OCc2ccccc2)C[C@@H]2CC[C@H]1N2C(=O)NCc1ccc(Cl)cc1 | 0.0344% (inactive)
O=C(CCC(=O)N1C[C@H]2C[C@@H](C1)c1cccc(=O)n1C2)NCc1ccccc1C(F)(F)F | -3.58% (inactive)
O=c1c2ccccc2nc(/C=C/c2ccco2)n1-c1ccccc1O | 47.2% (inactive)
C[C@]12CCC3C(CC[C@H]4C[C@@H](O)CC[C@]34C)C1CC[C@@H]2O (stereo not given in full) | -1.96% (inactive)
COC(=O)C1=C(c2cccc(OCc3ccccc3)c2)C[C@@H]2CC[C@H]1N2C(=O)NCc1ccc(Br)cc1 | -3.06% (inactive)
COc1ccc2c(c1)[C@]13CCCCC1C(C2)N(C)CC3 (stereo not given in full) | -0.421% (inactive)
CCC(=O)c1ccc(OCC(=O)N2CCN(CC(=O)Nc3ccc(C)cc3)CC2)cc1 | -2.33% (inactive)
CC(=O)c1ccc(OC(NC(=O)Cc2ccccc2)C(Cl)(Cl)Cl)cc1 (stereo not given) | 5.09% (inactive)
COC(=O)C1=C(c2cc3ccccc3o2)C[C@@H]2CC[C@H]1N2C(=O)NC1CCCCC1 | 0.528% (inactive)
NCCc1c[nH]c2ccc(O)cc12 | 95.8% (active)
Fc1ccc(N2CCN(Cc3ccc4c(c3)OCO4)CC2)cc1 | 76.3% (active)
COC(=O)C1=C(c2ccc(F)cc2OCc2ccccc2)C[C@@H]2CC[C@H]1N2C(=O)NCc1ccc(C(C)(C)C)cc1 | -8.86% (inactive)
COc1ccc(CNCCc2c[nH]c3ccccc23)cc1OC | 4.28% (inactive)
COC(=O)C1=C(c2c(C)noc2C)C[C@@H]2CC[C@H]1N2C(=O)NCc1ccc2c(c1)OCO2 | -6.31% (inactive)
